According to PubChem BioAssay:
Activity calls are given as the source filed them.

Experiments:
[1] = binders of probe aFSTL3 on microarray, primary screen, stem cell growth factor project, biochemical, small-molecule microarray, fluorescence 635/667 (AID 1064); settings: higher = more signal;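 note: measures binding of the biotinylated anti-FSTL3 antibody to printed compounds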
[2] = binders from COS7 lysate, DM2A8 probe, primary screen, torsin A project, cell lysate, small-molecule microarray, fluorescence 635/667 (AID 1065); settings: higher = more signal, COS7 lysate expressing mutant human TOR1A
[3] = binders of probe aFGF2 on microarray, primary screen, stem cell growth factor project, biochemical, small-molecule microarray, fluorescence 635/667 (AID 1067); settings: higher = more signal;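 note: measures binding of biotinylated aFGF2 protein to printed compounds on slides; z-score merges feature fluorescence and signal-to-noise across triplicate slides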
[4] = binders of probe aFGF10 on microarray, primary screen, stem cell growth factor project, biochemical, small-molecule microarray, fluorescence 635/667 (AID 1071); settings: higher = more signal;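 note: score merges 667 nm spot intensity and signal to noise from triplicate slides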
[5] = biological target: Neurogenic locus notch homolog protein 2 (Homo sapiens) (UniProt Q04721); test: Notch2 binders on small-molecule microarrays, primary screen, biochemical, small-molecule microarray, 635 nm fluorescence, stem cell growth factors (AID 1073); settings: Notch2 binding, higher = more signal
[6] = biological target: Pro-neuregulin-1, membrane-bound isoform (Homo sapiens) (UniProt Q02297); test: NRG1 binders on small-molecule microarrays, primary screen, psychiatric disease protein project, biochemical, small-molecule microarray, fluorescence 635/667 (AID 1075); settings: NRG1 binding, 635 nm fluorescence, higher = more signal;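 note: score combines 667 nm spot fluorescence with signal to noise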
[7] = system: Neuregulin-1 EGF-like domain; test: binders of neuregulin-1 EGF-like domain, primary screen, biochemical, small-molecule microarray, 635 nm fluorescence (AID 1081); settings: small-molecule microarray binding, higher = more signal;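 note: binding of the protein to compounds printed on small-molecule microarray slides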
[8] = FRG1 promoter luciferase signal modulators, primary screen, FRG1 inhibition for FSHD, cell-based, C2C12 myotubes, firefly/Renilla luciferase, luminescence (AID 1084); settings: higher = more signal, called active from +8 up or from −8 down
[9] = binders of probe aFST on microarray, primary screen, stem cell growth factor project, biochemical, small-molecule microarray, fluorescence 635/667 (AID 1086); settings: higher = more signal;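 note: score merges 667 nm fluorescence with signal-to-noise of each printed compound spot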
[10] = binders of probe aHhip on microarray, primary screen, stem cell growth factor project, biochemical, small-molecule microarray, fluorescence 635/667 (AID 1087); settings: higher = more signal;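 note: score merges spot fluorescence at 667nm with spot signal to noise ratio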
[11] = system: PRMT1 (protein arginine N-methyltransferase 1); test: PRMT1 binders on small-molecule microarrays, primary screen, biochemical, small-molecule microarray, 635 nm fluorescence (AID 1088); settings: small-molecule microarray binding, higher = more signal;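 note: binding of Prmt1 protein to compounds spotted on small-molecule microarray slides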
[12] = yeast growth modulation, basal conditions, primary screen, YJM789 clinical isolate, OD600, 24 h (AID 1089);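 note: growth of clinical yeast isolate S. cerevisiae YJM 789 seeded 1000 cells per well; test concentration not given here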; settings: S. cerevisiae YJM789 growth, higher = more signal, called active from +8 up or from −8 down
[13] = fission yeast growth modulation, primary screen, strain 972, OD600, 24 h, no modulator (AID 1090);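 note: basal condition with compound alone and no growth modifier present; test concentration not given here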; settings: S. pombe 972 growth, higher = more signal, called active from +8 up or from −8 down
[14] = S. cerevisiae growth modulation with rapamycin, primary screen, strain BY4716, OD600, 96 h (AID 1091); settings: higher = more signal, called active from +8 up or from −8 down; note: test concentration not given here
[15] = biological target: Torsin-1A-interacting protein 2 (Homo sapiens) (UniProt Q8NFQ8); test: LULL1 binders on small-molecule microarray, primary screen, cell lysate, human LULL1 lysate, 635/667 nm fluorescence (AID 1092); settings: hLULL1 lysate binding, 635 nm fluorescence, higher = more signal;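 note: probe is lysate of COS7 cells overexpressing human LULL1; score merges per-feature 667 nm fluorescence with signal-to-noise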
[16] = E. coli growth modulation, two-sided OD650, primary screen, E. coli filamentation project, strain DRC41, 24 h (AID 1093); settings: OD650, 24 h, higher = more signal, called active from +8 up or from −8 down;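 note: MC1000 strain lacking acrAB efflux and sulA so SOS filamentation is blocked; test concentration not given here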
[17] = small-molecule microarray binders of probe aLefty2, primary screen, biochemical, biotinylated probe, 635/667 nm fluorescence (AID 1094); settings: higher = more signal;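 note: score merges spot fluorescence near 667 nm with spot signal-to-noise ratio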
[18] = system: Noggin (protein binding on small-molecule microarray); test: Noggin binders on small-molecule microarray, primary screen, biochemical, 635/667 nm fluorescence (AID 1095); settings: 635 nm fluorescence, higher = more signal;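 note: score merges 667 nm feature fluorescence with signal to noise over triplicate slides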
[19] = biological target: Neurogenic locus notch homolog protein 3 (Homo sapiens) (UniProt Q9UM47); test: NOTCH3 binders on small-molecule microarray, primary screen, biochemical, 635/667 nm fluorescence (AID 1096); settings: NOTCH3 binding, 635 nm fluorescence, higher = more signal
[20] = small-molecule microarray binders of probe aEGFR, primary screen, biochemical, biotinylated probe, 635/667 nm fluorescence (AID 1097); settings: higher = more signal;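 note: probe is a biotinylated anti-EGFR antibody binding compounds printed on slides; score combines fluorescence near 667 nm and signal to noise of each spot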

Sequence of Neurogenic locus notch homolog protein 3 (Homo sapiens) (Q9UM47 whole entry, looked up): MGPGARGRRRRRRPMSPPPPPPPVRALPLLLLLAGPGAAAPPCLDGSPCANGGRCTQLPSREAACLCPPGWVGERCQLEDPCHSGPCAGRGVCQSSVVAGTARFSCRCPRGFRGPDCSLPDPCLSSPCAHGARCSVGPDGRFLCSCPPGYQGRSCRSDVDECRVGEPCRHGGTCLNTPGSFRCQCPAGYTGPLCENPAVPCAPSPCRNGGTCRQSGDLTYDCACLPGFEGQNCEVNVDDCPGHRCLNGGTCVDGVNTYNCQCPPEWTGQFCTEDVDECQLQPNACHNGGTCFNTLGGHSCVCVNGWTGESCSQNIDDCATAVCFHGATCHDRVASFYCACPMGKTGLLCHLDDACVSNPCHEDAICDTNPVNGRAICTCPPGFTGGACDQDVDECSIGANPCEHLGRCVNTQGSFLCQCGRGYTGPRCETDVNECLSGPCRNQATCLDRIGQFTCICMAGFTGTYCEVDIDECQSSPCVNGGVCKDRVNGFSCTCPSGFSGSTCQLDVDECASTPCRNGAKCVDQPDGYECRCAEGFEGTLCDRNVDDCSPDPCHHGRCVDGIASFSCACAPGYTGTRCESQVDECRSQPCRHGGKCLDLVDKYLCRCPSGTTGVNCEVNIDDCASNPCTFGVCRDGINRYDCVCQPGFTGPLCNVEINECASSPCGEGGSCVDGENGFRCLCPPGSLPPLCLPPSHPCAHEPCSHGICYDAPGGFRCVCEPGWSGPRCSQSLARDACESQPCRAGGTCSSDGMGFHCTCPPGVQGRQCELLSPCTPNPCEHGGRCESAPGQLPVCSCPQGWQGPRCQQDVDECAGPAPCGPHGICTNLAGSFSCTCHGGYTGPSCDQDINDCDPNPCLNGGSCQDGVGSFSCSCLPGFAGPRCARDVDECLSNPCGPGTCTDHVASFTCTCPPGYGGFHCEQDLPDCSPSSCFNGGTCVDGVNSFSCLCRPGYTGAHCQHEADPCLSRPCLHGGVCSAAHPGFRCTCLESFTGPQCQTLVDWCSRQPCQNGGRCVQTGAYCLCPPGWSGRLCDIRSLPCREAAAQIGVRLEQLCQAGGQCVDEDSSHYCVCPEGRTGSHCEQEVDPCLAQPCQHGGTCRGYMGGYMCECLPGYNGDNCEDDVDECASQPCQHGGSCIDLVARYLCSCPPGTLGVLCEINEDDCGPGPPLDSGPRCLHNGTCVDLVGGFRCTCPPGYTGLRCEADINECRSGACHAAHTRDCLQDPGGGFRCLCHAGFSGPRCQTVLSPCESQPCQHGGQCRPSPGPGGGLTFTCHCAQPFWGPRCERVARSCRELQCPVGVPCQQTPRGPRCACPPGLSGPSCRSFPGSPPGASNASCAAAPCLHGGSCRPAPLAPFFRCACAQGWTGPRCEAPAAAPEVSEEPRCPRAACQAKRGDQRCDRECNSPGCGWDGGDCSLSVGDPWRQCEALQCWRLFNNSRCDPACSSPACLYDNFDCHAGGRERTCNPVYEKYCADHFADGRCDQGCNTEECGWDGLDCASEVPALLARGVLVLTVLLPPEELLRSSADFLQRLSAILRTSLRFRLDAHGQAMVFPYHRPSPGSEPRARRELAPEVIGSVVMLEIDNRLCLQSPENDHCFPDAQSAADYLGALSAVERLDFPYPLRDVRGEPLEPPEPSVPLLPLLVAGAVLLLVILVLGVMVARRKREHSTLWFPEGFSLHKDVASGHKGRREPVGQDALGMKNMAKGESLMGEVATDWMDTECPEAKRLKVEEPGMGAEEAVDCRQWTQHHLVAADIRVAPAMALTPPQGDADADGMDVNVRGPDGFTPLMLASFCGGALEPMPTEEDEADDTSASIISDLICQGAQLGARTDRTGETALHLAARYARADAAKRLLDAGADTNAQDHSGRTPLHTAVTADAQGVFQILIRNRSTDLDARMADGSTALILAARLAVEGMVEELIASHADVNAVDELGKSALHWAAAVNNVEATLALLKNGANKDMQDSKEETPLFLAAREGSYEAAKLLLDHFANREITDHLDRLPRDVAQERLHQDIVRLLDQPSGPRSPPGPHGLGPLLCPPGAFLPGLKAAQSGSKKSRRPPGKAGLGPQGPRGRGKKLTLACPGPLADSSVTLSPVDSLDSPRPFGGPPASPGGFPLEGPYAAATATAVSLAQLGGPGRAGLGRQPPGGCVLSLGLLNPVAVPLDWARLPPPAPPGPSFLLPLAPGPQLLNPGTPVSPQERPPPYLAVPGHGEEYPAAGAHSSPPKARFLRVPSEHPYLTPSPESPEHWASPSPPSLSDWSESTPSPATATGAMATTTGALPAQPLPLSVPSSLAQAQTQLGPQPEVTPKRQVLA
Sequence of Torsin-1A-interacting protein 2 (Homo sapiens) (Q8NFQ8 whole entry, looked up): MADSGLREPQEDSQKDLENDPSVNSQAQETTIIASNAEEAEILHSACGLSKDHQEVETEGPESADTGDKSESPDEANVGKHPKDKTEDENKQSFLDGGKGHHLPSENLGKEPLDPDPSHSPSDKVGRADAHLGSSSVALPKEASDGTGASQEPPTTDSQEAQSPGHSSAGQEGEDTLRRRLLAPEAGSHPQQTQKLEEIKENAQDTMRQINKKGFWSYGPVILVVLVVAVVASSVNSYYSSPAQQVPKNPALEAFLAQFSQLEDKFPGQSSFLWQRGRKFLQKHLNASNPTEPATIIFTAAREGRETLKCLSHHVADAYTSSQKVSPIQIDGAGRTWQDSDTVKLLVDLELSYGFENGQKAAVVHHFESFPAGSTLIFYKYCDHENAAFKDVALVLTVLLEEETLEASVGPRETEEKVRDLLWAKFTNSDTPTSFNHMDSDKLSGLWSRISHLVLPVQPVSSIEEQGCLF
Sequence of Pro-neuregulin-1, membrane-bound isoform (Homo sapiens) (Q02297 whole entry, looked up, the tested form may be a part, canonical isoform): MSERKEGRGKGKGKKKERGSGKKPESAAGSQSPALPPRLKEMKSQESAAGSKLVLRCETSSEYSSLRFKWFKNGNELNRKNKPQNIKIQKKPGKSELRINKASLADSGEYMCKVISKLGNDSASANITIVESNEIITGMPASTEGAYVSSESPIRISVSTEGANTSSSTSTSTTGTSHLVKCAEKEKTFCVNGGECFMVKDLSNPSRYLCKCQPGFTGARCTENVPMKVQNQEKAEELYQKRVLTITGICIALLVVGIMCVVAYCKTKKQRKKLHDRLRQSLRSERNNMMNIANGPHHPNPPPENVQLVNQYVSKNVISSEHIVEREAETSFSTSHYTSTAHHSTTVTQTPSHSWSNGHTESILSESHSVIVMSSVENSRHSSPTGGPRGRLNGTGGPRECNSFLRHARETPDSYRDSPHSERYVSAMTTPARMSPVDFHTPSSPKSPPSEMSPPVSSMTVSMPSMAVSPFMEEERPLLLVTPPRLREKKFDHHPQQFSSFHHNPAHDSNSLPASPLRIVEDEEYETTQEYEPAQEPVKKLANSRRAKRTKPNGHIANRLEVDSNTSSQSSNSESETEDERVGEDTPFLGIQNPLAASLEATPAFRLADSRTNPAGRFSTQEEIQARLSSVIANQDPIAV

SMILES	composite z-score [1]	composite z-score [2]	composite z-score [3]	composite z-score [4]	composite z-score [5]	composite z-score [6]	composite z-score [7]	z-score [8]	composite z-score [9]	composite z-score [10]	composite z-score [11]	z-score [12]	z-score [13]	z-score [14]	composite z-score [15]	z-score [16]	composite z-score [17]	composite z-score [18]	composite z-score [19]	composite z-score [20]
N#Cc1ccc(NN2C(C(O)C3CC=CCC3)C=CC3C(=O)N(c4ccccc4)C(=O)C32)cc1 (stereo not given)	0.076	-0.902	-0.073	0.39	1.5	1.89	1.29	0.474 (inactive)	1.28	-0.0427	0.995	0.609 (inactive)	0.773 (inactive)	1.99 (inactive)	3.5	-0.645 (inactive)	-0.0873	0.179	1.1	0.0149
C[C@@H]1ON(c2ccccc2)[C@H](c2ccccc2)[C@H]1C(=O)O	-0.0301	0.112	-0.085	0.364	0.0812	-0.515	-0.198	-0.313 (inactive)	-0.0817	0.289	0.461	-0.452 (inactive)	0.252 (inactive)	-0.408 (inactive)	-0.0551	-0.108 (inactive)	-0.196	0.175	0.102	0.203
C#CCN1[C@@H](Cc2ccccc2)C(=O)O[C@H](Cc2ccccc2)[C@@H]1/C=C/C1CC1	-0.733	0.819	-0.0807	0.289	-0.271	-0.151	0.86	-3.46 (inactive)	0.426	0.198	-0.101	0.295 (inactive)	-0.361 (inactive)	0.148 (inactive)	1.14	0.855 (inactive)	-0.185	0.33	0.246	-0.0422
CCOC(=O)C1=CCC(c2cc3ccccc3[nH]2)N(CCN2CC(C(=O)OCC)=CCC2c2cc3ccccc3[nH]2)C1 (stereo not given)	-0.0107	-0.75	-0.0216	0.433	1.06	1.82	1.32	2.57 (inactive)	0.74	-0.361	1.4	-1.61 (inactive)	0.97 (inactive)	-0.34 (inactive)	3.38	0.053 (inactive)	0.0094	0.38	0.862	-0.0084
C=CCNC(=O)[C@H]1[C@@H]2C(=O)O[C@@H](c3ccccc3)[C@@H](c3ccccc3)N2[C@@H](c2ccccc2OCCO)[C@]12C(=O)N(C(=O)OCCOC)c1ccc(C#Cc3ccc(OC)cc3)cc12	0.0122	0.633	0.0074	0.668	0.615	1.33	1.21	1.34 (inactive)	0.101	-0.0645	1.55	2.2 (inactive)	0.823 (inactive)	6.52 (inactive)	2.94	0.769 (inactive)	-0.0998	0.173	0.647	-0.092
COC(=O)C(CC#Cc1ccc2c(c1)[C@]1(C(=O)N2)[C@H](C(=O)NC[C@H](O)c2ccccc2)[C@H]2C(=O)O[C@H](c3ccccc3)[C@H](c3ccccc3)N2[C@@H]1c1ccccc1OCCO)C(=O)OC	-0.266	0.423	-0.0996	0.558	1.08	1.27	1.3	0.0111 (inactive)	0.254	0.0749	1.54	2.15 (inactive)	-0.247 (inactive)	2.59 (inactive)	2.89	2.13 (inactive)	-0.0598	0.8	1.12	-0.0332
COc1ccc([Si](C)(C)[C@H]2[C@H](CC(=O)N3Cc4ccccc4C[C@H]3CO)O[C@@]3(C(=O)N(C)c4ccccc43)[C@@H]2C)cc1	0.271	1.09	-0.081	0.583	0.647	1.65	1.36	-3.34 (inactive)	0.596	0.315	1.53	-1.52 (inactive)	-2.06 (inactive)	-0.0615 (inactive)	2.13	0.456 (inactive)	0.173	1.91	1.08	-0.0839
COC(=O)[C@@]1(Cc2ccc(OC)cc2)[C@H]2c3cc(C(=O)N4CCCC4)n(CCn4cc([N+](=O)[O-])nc4C)c3C[C@H]2CN1C(=O)c1ccccc1	2.45	2	0.861	1.25	1.5	1.58	1.31	2.02 (inactive)	2.71	3.56	-0.153	-0.382 (inactive)	0.28 (inactive)	0.725 (inactive)	3.38	-1.01 (inactive)	1.25	0.152	0.413	0.924
[N-]=[N+]=NCc1ccccc1[C@@H]1OC(c2ccc(OCCCO)cc2)=N[C@]1(Cc1ccccc1N=[N+]=[N-])C(=O)NCC(O)CO (stereo not given in full)	-0.166	0.57	0.145	0.61	1.53	1.99	0.981	0.0407 (inactive)	1.84	0.272	1.18	0.263 (inactive)	0.21 (inactive)	0.622 (inactive)	3.29	0.712 (inactive)	0.81	0.92	0.962	0.235
CCOC(=O)C1=C[C@@H](C(C)(C)C)N(S(=O)(=O)c2ccc(C)cc2)[C@H]1c1ccc(C#N)cc1	0.116	0.255	-0.0181	0.707	1.35	1.32	1.22	-0.793 (inactive)	0.313	0.144	1.56	0.3 (inactive)	2.17 (inactive)	1.75 (inactive)	2.88	0.0374 (inactive)	0.419	0.198	1.01	0.126
C=CCOC(=O)[C@@H]1[C@H]2C(=O)O[C@H](c3ccccc3)[C@H](c3ccccc3)N2[C@H](c2ccc(OCCOC(=O)[C@H]3C[C@H]4C(=O)N5CCC[C@H]5C(=O)N4[C@H]3c3cccc(OCCO)c3)cc2)[C@@]12C(=O)Nc1ccc(I)cc12	-0.0333	0.546	-0.0538	0.441	0.596	0.499	1.2	1.67 (inactive)	0.182	-0.0767	1.53	1.3 (inactive)	2.38 (inactive)	4.79 (inactive)	1.6	-0.333 (inactive)	-0.0125	1.52	1.11	0.0238
CC(C)(C)N1CC=CC23O[C@@H]4C=CCOC(=O)[C@@H]4[C@H]2C(=O)N(CCO)[C@@H]3C1=O (stereo not given in full)	0.56	-0.483	-0.206	-0.437	-0.638	1.87	1.66	0.639 (inactive)	-0.633	-0.274	0.717	0.573 (inactive)	-0.0445 (inactive)	0.514 (inactive)	1.34	-0.594 (inactive)	-0.284	-1.6	-0.337	-0.205
COC(=O)[C@@]1(Cc2ccc(F)cc2)[C@H]2c3cc(C(=O)N4CCCC4)n(Cc4ccccn4)c3C[C@H]2CN1C(=O)c1ccccc1	0.116	-0.89	0.272	1.22	1.71	1.29	1.4	0.755 (inactive)	0.987	0.685	0.159	0.269 (inactive)	-0.289 (inactive)	0.856 (inactive)	3.32	-1.76 (inactive)	0.361	-0.108	0.841	0.33
COC(=O)[C@]1(CCC(=O)OC(C)(C)C)N=C(c2ccc(OCCCO)cc2)O[C@@H]1c1ccccc1N=[N+]=[N-]	0.375	-0.135	-0.132	0.171	0.552	0.623	0.908	2.96 (inactive)	0.219	-0.484	1.42	1.15 (inactive)	-0.491 (inactive)	33.8 (active)	2.08	0.217 (inactive)	0.0664	0.677	0.361	-0.127
C=CCOC(=O)[C@@H]1[C@H]2C(=O)O[C@H](c3ccccc3)[C@H](c3ccccc3)N2[C@H](c2ccc(OCCOC(=O)[C@H]3C[C@H]4C(=O)N[C@@H](CCCCN(C)C)C(=O)N4[C@H]3c3ccc(O)cc3)cc2)[C@@]12C(=O)Nc1ccc(I)cc12	-0.139	1.43	-0.0583	0.454	-0.0871	0.655	1.33	0.921 (inactive)	0.166	0.0373	1.53	1.16 (inactive)	-2.52 (inactive)	1.35 (inactive)	2.68	-1.27 (inactive)	-0.0686	1.93	1.1	-0.0487
COc1ccc([Si](C)(C)[C@@H]2[C@@H](CC(=O)N3CCC[C@H]3CO)O[C@]3(C(=O)N(Cc4ccc(N5CCOC5=O)cc4)c4ccccc43)[C@H]2C)cc1	-0.29	0.59	-0.155	-0.0087	0.01	0.717	1.01	-2.49 (inactive)	0.138	-0.0994	1.45	-3.35 (inactive)	-1.13 (inactive)	-0.356 (inactive)	2.72	0.985 (inactive)	-0.242	1.46	0.912	-0.188
Cc1ccc(F)cc1S(=O)(=O)N[C@H]1CCN(Cc2ccc(OC(C)C)cc2)C1	-0.347	0.325	-0.201	-0.0293	-0.563	-0.0273	0.629	-1.84 (inactive)	0.101	-0.132	1.48	-1.09 (inactive)	-13.1 (active)	-1.03 (inactive)	1.17	-2.66 (inactive)	-0.218	1.41	0.0527	-0.18
CN(C)CCCNC(=O)[C@@]1(C)c2ccccc2C(=O)N(Cc2ccc(OC(F)(F)F)cc2)[C@H]1c1ccc(CO)cc1	0.462	-0.674	-0.0587	-0.959	-0.538	1.35	0.161	-2.46 (inactive)	-0.329	-0.435	1.21	-1.7 (inactive)	-1.93 (inactive)	-1.42 (inactive)	1.53	0.649 (inactive)	0.0239	-0.552	-0.0992	-0.229
